Screening results: PubChem BioAssay, National Center for Advancing Translational Sciences (NCATS)
Only some compounds are listed: those with a hit (about 11% of all), similar ones and a draw of the others.
HCV inhibitor: blocks hepatitis C virus | Huh7.5.1 HCVcc-Cre infection, luciferase reporter, 44 h | Potency, µM (series often up to 41.8 µM), without a hit: top-dose activity change, negative = inhibition, actives largely listed as inhibitors | 340,000 tested, 3.4% active | AID 651820; also: % is scaled to controls: 0 for no effect and ±100 for the full control effect
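Infectious HCVcc-Cre (~0.5 moi) was added to cells just after compound, with cells seeded 4 h earlier at 1,000 per well. Luciferase activity after 44 h culture reported infection; substrate was incubated 15 min at room temperature before reading.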
Pf growth 96h: P. falciparum growth inhibition at 96 hour, primary screen for plastid delayed-death inhibitors; 320,000 tested, 6.9% active; P. falciparum luciferase reporter growth, 96 h; Potency, µM (top dose mostly 28.7 µM), without a hit: at the highest dose activity change, negative = inhibition, hits mostly inhibitors; AID 504834; also: % is scaled to controls: 0 for no effect and ±100 for the full control effect
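P. falciparum expressing integrated firefly luciferase grown in erythrocytes (2% hematocrit, 0.05% parasitemia final) with compounds for 96 hours at 37 C, 5% CO2. Growth inhibition read as loss of luminescence after adding luciferase detection reagent.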
Pf growth 48h: P. falciparum growth inhibition at 48 hours (one generation); 310,000 tested, 5.9% active; P. falciparum luciferase growth in erythrocytes, 48 h; Potency, µM (top dose mostly 28.7 µM), without a hit: top-dose activity change, negative = inhibition, actives largely listed as inhibitors; AID 504832; also: % is scaled to controls: 0 for no effect and ±100 for the full control effect
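Cell-based growth assay: transgenic P. falciparum expressing firefly luciferase, cultured in red cells within RPMI 1640 containing 0.5% w/v Albumax, 24 mM bicarbonate and gentamycin. A drop in luciferase activity indicates inhibition.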
NS1 inh: blocks influenza NS1 protein function. Potency, µM (series often up to 46.1 µM), inactives show at the highest dose activity, positive = more growth. 270,000 tested, 0.4% active. AID 2326; calls by dose curve; also: actives are rising curves; nearly all actives have a fitted effect of over 50% in size
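OD600 was taken as the measure of yeast growth restored by compound in an NS1-expressing S. cerevisiae strain. Cells had been washed out of glucose medium and diluted 1:100 into galactose -URA medium, pH 6.0.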
VACV mCherry inh: vaccinia inhibition (mCherry reporter); Vaccinia virus mCherry reporter infection, fluorescence; Potency, µM (doses to about 36.5 µM), inactives show at the top dose activity change, negative = inhibition, usual class: inhibitors; 310,000 tested, 0.63% active; AID 720579; calls by dose curve; tested in A549 cells; also: % is scaled to controls: 0 for no effect and ±100 for the full control effect; nearly all actives have a fitted effect of over 35% in size
VACV Venus inh: vaccinia inhibition (Venus reporter); Vaccinia virus Venus reporter expression, fluorescence; Potency, µM (top dose mostly 36.5 µM), inactives show at the highest dose activity change, negative = inhibition, actives largely listed as inhibitors; 330,000 tested, 0.46% active; AID 720580; calls by dose curve; tested in A549 cells; also: % is scaled to controls: 0 for no effect and ±100 for the full control effect; nearly all actives have a fitted effect of over 30% in size
* marks the source's active call; other numbers are inactive results; i = inactive; ? = inconclusive; nt = no result given; [ ] = remark or other dose. Unless noted, calls follow the shape of the dose curve; as a rule, active = well fitted inhibition curve with a large enough effect; inconclusive = small, poorly fitted or top-dose-only effect, or another doubt; inactive = no such curve, though single readings can be large or run the other way. Potency is read from the fitted curve at half-maximal effect.

SMILES	HCV inhibitor	Pf growth 96h	Pf growth 48h	NS1 inh	VACV mCherry inh	VACV Venus inh
CNC(=O)N(C1=NCC(C)(C)S1)c1ccc(F)c(Cl)c1	-3%	7.4µM*	nt	-89%	i	-8%
COc1ccc(OC)c(CNC(=O)C2CCCN(c3ncnc4onc(-c5ccc(F)cc5)c34)C2)c1 (stereo not drawn)	nt	nt	nt	nt	-19%	-10%
COc1cccc(C2Nc3ccccc3C(=O)N2Cc2ccccc2)c1 (stereo not drawn)	-10%	nt	nt	nt	nt	nt
CCOC(=O)Cn1c(-c2ccccc2)nc2ccccc2c1=O	5%	-5%	?	-56%	-9%	-16%
O=C(NCc1ccccc1CN1CCCC1)c1cccc(N2CCCC2=O)c1	?	4.1µM*	?	nt	nt	nt
COc1cccc(/C=N/NC(=O)c2nnn(-c3nonc3N)c2CN(C)c2ccccc2)c1	-4%	46%	35%	0%	nt	nt
CC1(C)CC(=O)C([N+](=O)[O-])=C(NCCCO)C1	33%	12µM*	12%	-6%	-10%	-4%
COc1nc(Cl)cn(-c2ccc(C)cc2)c1=O	15%	-7%	-3%	-16%	i	-4%
COc1ccc(S(=O)(=O)n2nc(C)cc2C)cc1OC	2%	?	-4%	11%	nt	nt
O=C(O)c1ccc(Nc2nc(-c3cccnc3)cs2)cc1	25%	33%	137%	1%	-9%	-15%
CC(C)CCNC(=O)C1CCC(CNc2c(N3CCCC3)c(=O)c2=O)CC1 (stereo not drawn)	23%	-5%	12µM*	-6%	i	-1%
Cc1ccc(NC(=S)N2CCN(S(C)(=O)=O)CC2)cc1	23%	10µM*	39%	1%	-5%	-23%
Cc1c(C(=O)NCCCN2CCOCC2)sc2nc(-c3ccc(F)cc3)cn12	10µM*	?	?	-1%	-25%	-22%
COC(=O)c1c(NC(=O)C2COc3ccccc3O2)sc2c1CCN(Cc1ccccc1)C2 (stereo not drawn)	?	?	5.2µM*	-2%	0%	-16%
COc1cccc(-c2nn(-c3ccc(C)cc3)cc2C(=O)N2CCN(C3CCS(=O)(=O)C3)CC2)c1 (stereo not drawn)	-8%	-10%	?	nt	nt	nt
Cc1occc1C(=O)NNC(=O)c1ccccc1[N+](=O)[O-]	17%	21%	15%	4%	i	-17%
Cc1ccc(NC2CCCN(C(=O)c3cn4cccc(C)c4n3)C2)cc1C (stereo not drawn)	nt	4.1µM*	8%	6%	i	-19%
Cc1cc(Nc2ccccc2)n(-c2ccccc2)n1	?	29%	-13%	-12%	nt	-1%
CCCCCC(=O)Nc1nc(C)c(-c2csc(Nc3ccccc3OCC)n2)s1	4%	?	?	8%	?	-28%
O=C(NC1(C(=O)NC2CCCC2)CCCCC1)c1ccc2c(c1)OCO2	7%	9.3µM*	-17%	-10%	1%	0%
COc1ccc(C2C(C(=O)Nc3cccc(C)n3)c3ccccc3C(=O)N2C)cc1OC (stereo not drawn)	13%	?	?	-9%	nt	nt
Cn1c(=O)c2ncn(C)c2n(C)c1=O	-1%	nt	nt	nt	i	0%
COc1cc(C(=O)Nc2nc(-c3ccc(C)cc3)cs2)ccc1OCC(=O)N1CCOCC1	11µM*	?	?	23%	nt	nt
CCCNC(=O)c1c(N)n(-c2ccc3c(c2)OCO3)c2nc3ccccc3nc12	-21%	4.1µM*	8.3µM*	0%	nt	nt
O=C(NC(=S)Nc1ccccc1N1CCCC1)c1ccccc1[N+](=O)[O-]	-29%	-101%	?	10%	-25%	-7%
SMILES	HCV inhibitor	Pf growth 96h	Pf growth 48h	NS1 inh	VACV mCherry inh	VACV Venus inh
Cc1ccsc1/C=N/N1CCN(C2c3ccccc3-c3ccccc32)CC1	-7%	174%	?	11%	nt	-10%
Clc1cccc(-c2nn3c(-c4ccncc4)nnc3s2)c1	nt	13µM*	20%	3%	nt	nt
O=C(Nc1ccccc1Cl)c1ccc([N+](=O)[O-])o1	?	166%	-30%	-71%	?	?
CCOc1ccccc1-c1cc(-c2n[nH]c(=S)n2CC)c2ccccc2n1	?	1.7µM*	1.9µM*	8%	3%	-17%
OC[C@H]1O[C@@H](n2cnc3c(NCc4ccco4)ncnc32)[C@H](O)[C@@H]1O	18µM*	nt	nt	nt	10µM*	?
CC(=O)c1cc(C#N)c(SCCC(C)C)nc1C	?	?	?	-73%	nt	nt
COc1ccc(-n2nc3cc(C)c(NC(=O)c4ccc(C)cc4C)cc3n2)cc1Cl	nt	nt	nt	nt	-2%	-7%
CN(C)CCCN(C(=O)c1cc2cc([N+](=O)[O-])ccc2s1)c1nc2cc3c(cc2s1)OCCO3	?	?	?	nt	14µM*	13µM*
CCCNC(=O)COC(=O)c1ccccc1C(=O)c1ccc(Cl)c([N+](=O)[O-])c1	?	13%	?	nt	?	14µM*
COc1cccc(CN2CCN(Cc3ccc(C)o3)CC2CCO)c1 (stereo not drawn)	4%	13µM*	0%	1%	nt	nt
CN1CCN(c2oc(COc3ccc(-c4ccccc4)cc3)nc2C#N)CC1	5µM*	-17%	-19%	-99%	-7%	-17%
COc1ccc(C(=O)Nc2ccc(NC(=O)c3ccccc3)cc2)cc1S(=O)(=O)N1CCOCC1	?	32%	11%	2%	-12%	-8%
O=C(CSc1ccc([N+](=O)[O-])cn1)Nc1ccc2c(c1)OCCO2	21%	40%	-5%	5%	nt	nt
C=CSc1sc(Cl)c(N2CCOCC2)c1[N+](=O)[O-]	9%	25%	8.3µM*	-10%	-12%	-8%
CCN(CCNCC(O)COc1ccccc1C(C)C)c1cccc(C)c1 (stereo not drawn)	13µM*	5.2µM*	3.3µM*	3%	?	?
Cc1cc(C(=O)O)c(=O)[nH]c1C	11%	2.6µM*	35%	-5%	-11%	-4%
CCOC(=O)c1cc(-c2ccncc2)nc2c1c(C)nn2C	?	3.3µM*	nt	-70%	nt	nt
COc1cccc(-c2cc(C(=O)N/N=C/c3ccco3)c3ccccc3n2)c1	-9%	?	?	?	0%	-12%
FC(F)(F)c1nnc(Nc2ccc(Cl)cc2)s1	?	14%	-8%	-110%	i[7.34 µM]	-13%[7.34 µM]
